According to the supplement of paper PMC12645437, “Orthogonal IMiD-Degron Pairs Induce Selective Protein Degradation in Cells” (ACS Chemical Biology, 2025):
In all, about 8,300 sequences were measured (“log2 fold change of degron read counts, EGFP-low vs EGFP+ sorted cells (limma voom), compound-induced degradation”: median about -1.1, highest 2% from about 3.2 on). What follows is part of a selection rich in the highest values, with near analogues and random picks from the rest.

T1: CRBN, Q96SW2
T1 chain: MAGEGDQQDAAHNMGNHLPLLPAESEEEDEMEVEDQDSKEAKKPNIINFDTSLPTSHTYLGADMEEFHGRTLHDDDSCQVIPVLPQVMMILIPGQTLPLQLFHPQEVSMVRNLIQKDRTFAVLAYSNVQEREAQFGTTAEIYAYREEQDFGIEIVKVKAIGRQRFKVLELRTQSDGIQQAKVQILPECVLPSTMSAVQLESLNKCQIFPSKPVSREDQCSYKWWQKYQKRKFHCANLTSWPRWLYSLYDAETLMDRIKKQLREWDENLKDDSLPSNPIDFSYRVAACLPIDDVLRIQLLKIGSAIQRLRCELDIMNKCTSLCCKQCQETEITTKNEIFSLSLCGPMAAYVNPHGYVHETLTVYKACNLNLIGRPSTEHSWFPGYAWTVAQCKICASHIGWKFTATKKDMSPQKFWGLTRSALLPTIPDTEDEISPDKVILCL


Biological target: T1, CRBN, Q96SW2
Test: log2 fold change of degron read counts, EGFP-low vs EGFP+ sorted cells (limma voom), compound-induced degradation; higher = more compound-induced degradation of the degron-EGFP fusion; degrons are variants of IKZF1/3 zinc finger 2; compound dose not given here
Settings: Jurkat, 18 h
Protocol: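 Pooled library of 8380 IKZF3 ZF2 degron mutants (positions 146-167 varied within the IKZF3 130-189 degron; only the varied core is printed, flanks not printed) fused to EGFP with IRES-mCherry, lentivirally expressed in Jurkat cells. mCherry+ cells were treated with one IMiD compound for 18 h (dose not stated) and FACS-sorted into EGFP-low and EGFP+ populations. Degron sequences were counted by NGS, and log2FC (EGFP-low vs EGFP+) was estimated by limma voom over 3 biological replicates.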

[1] = compound: compound 19 (5-tert-butyl-thalidomide)
[2] = compound: compound 22 (5-morpholino-thalidomide)
[3] = compound: compound 33 (diphenyl IMiD analogue)
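Note: pooled lentiviral library of zinc finger degron-EGFP fusions in mCherry-positive Jurkat cells, FACS-sorted after compound exposure, with degron abundance counted by next-generation sequencing.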

Row | Sequence | log2 fold change of degron read counts [1] | log2 fold change of degron read counts [2] | log2 fold change of degron read counts [3] | log2 fold change of degron read counts (compound: thalidomide)
1 | FICNICGADFTQKGNLLRHIKL [46F_47I_49N_50I_52G_53A_54D_55F_67L_, Q9UKT9] | -2.47 | -1.85 | -1.03 | -0.92
2 | FTCDVCGAIFTQKGNLLRHIKL [46F_47T_49D_50V_52G_53A_54I_55F_67L_, Q9UKT9] | -2.2 | -1.5 | -0.885 | -0.951
3 | FACEICGRYFTQKGNLLRHIKL [46F_47A_49E_50I_52G_53R_54Y_55F_67L_, Q9UKT9] | 1.02 | -1.33 | -1.87 | -1.22
4 | FVCPICGADFTQKGNLLRHIKL [46F_47V_49P_50I_52G_53A_54D_55F_67L_, Q9UKT9] | -1.19 | 1.3 | 1.21 | 1.95
5 | FQCPICGADFTQKGNLLRHIKL [46F_47Q_49P_50I_52G_53A_54D_55F_67L_, Q9UKT9] | 0.457 | 1.55 | 2.48 | 3.81
6 | FSCPICGAMFTQKGNLLRHIKL [46F_47S_49P_50I_52G_53A_54M_55F_67L_, Q9UKT9] | 1.66 | 1.01 | 1.5 | 0.771
7 | FGCPICGAMFTQKGNLLRHIKL [46F_47G_49P_50I_52G_53A_54M_55F_67L_, Q9UKT9] | 3.33 | 2.19 | 1.89 | 0.606
8 | FVCPICGAMFTQKGNLLRHIKL [46F_47V_49P_50I_52G_53A_54M_55F_67L_, Q9UKT9] | -0.498 | 1.33 | 1.86 | 1.85
9 | FHCPICGAMFTQKGNLLRHIKL [46F_47H_49P_50I_52G_53A_54M_55F_67L_, Q9UKT9] | 1.97 | 1.9 | 1.34 | 0.306
10 | FSCPICGADFTQKGNLLRHIKL [46F_47S_49P_50I_52G_53A_54D_55F_67L_, Q9UKT9] | 1.3 | 0.182 | 1.52 | 0.227
11 | FYCPICGAMFTQKGNLLRHIKL [46F_47Y_49P_50I_52G_53A_54M_55F_67L_, Q9UKT9] | 2.65 | 2.73 | 2.02 | 0.0372
12 | FQCPICGAMFTQKGNLLRHIKL [46F_47Q_49P_50I_52G_53A_54M_55F_67L_, Q9UKT9] | -0.249 | 2.56 | 2.51 | 3.62
13 | FGCNICGACFTQKGNLLRHIKL [46F_47G_49N_50I_52G_53A_54C_55F_67L_, Q9UKT9] | 1.07 | 2.09 | 1.61 | 0.355
14 | FDCNVCGAMFTQKGNLLRHIKL [46F_47D_49N_50V_52G_53A_54M_55F_67L_, Q9UKT9] | -2.41 | -2.06 | -1.24 | -0.963
15 | FECPQCGAKFTQKGNLLRHIKL [46F_47E_49P_50Q_52G_53A_54K_55F_67L_, Q9UKT9] | -1.95 | -2.7 | -2.13 | 0.127
16 | FWCDICGALFTQKGNLLRHIKL [46F_47W_49D_50I_52G_53A_54L_55F_67L_, Q9UKT9] | 2.43 | 2.23 | 0.921 | -1.11
17 | FNCPICGAGFTQKGNLLRHIKL [46F_47N_49P_50I_52G_53A_54G_55F_67L_, Q9UKT9] | 2.9 | 0.718 | 0.577 | 0.35
18 | LVCEICGFFCTQKGNLLRHIKL [46L_47V_49E_50I_52G_53F_54F_55C_67L_, Q9UKT9] | 0.178 | 0.388 | 0.876 | 1.42
